UGM FP inh = blocks M. tuberculosis UGM enzyme; purified UGM, fluorescence polarization probe displacement; inhibition, % at 10 µM; actives 0.06% (n = 320,000); AID 504406; in the data active means inhibition above about 10%, passing the limit was not always enough
FBA Mtb inh = Mtb fructose-bisphosphate aldolase inhibition; P9WQA3; inhibition, % at 1 µM; purified M. tuberculosis FBA, fluorescence read-out; AID 588726; actives 2.3% (n = 360,000); in the data active means inhibition above about 27%
RecA intein inh = Mtb RecA intein splicing inhibition; actives 0.75% (n = 290,000); P9WHJ3; cell-free RecA intein splicing, fluorescence; inhibition, % (test concentration not listed); in the data active means inhibition above about 30%
GDH-TPI counter = counter-screen for M. tuberculosis FBA inhibitors: GDH-TPI coupled enzymes; inhibition, % at 4.8 µM; actives 1.2% (n = 360,000); AID 588335; GDH-TPI coupled enzyme counterscreen, NADH absorbance; in the data active means inhibition above about 30%
BH1578 lux ind = inducers of Vibrio cholerae quorum light production without autoinducers. V. cholerae BH1578 lux reporter, luminescence, 6 h. activation, % at 18.7 µM. actives 0.16% (n = 350,000). AID 588436; in the data active means activation mostly above about 9.7%, no sharp cut-off
Rv3671c inh = inhibitors of M. tuberculosis serine protease Rv3671c; P9WHR9; inhibition, % at 5.96 µM; actives 0.048% (n = 320,000); AID 2606; in the data active means inhibition above about 38%;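 further: extracellular domain of Rv3671c used as enzyme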
Target sequence (P9WHR9 whole entry, looked up, the tested form may be a part): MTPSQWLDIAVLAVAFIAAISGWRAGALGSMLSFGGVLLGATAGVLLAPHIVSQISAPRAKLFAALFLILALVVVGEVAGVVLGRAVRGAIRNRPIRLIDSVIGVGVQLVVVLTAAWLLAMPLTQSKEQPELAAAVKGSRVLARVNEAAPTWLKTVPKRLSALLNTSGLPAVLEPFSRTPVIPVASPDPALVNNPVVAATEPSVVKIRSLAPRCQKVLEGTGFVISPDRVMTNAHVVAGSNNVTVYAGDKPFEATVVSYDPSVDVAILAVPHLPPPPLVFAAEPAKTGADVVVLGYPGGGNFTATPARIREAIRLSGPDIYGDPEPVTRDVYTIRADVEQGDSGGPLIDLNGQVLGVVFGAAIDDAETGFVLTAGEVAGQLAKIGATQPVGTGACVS
Of the large screens only hits and unclear results are named; the others gave an inactive call. A selection: hits, their analogues and other compounds. The true share with any hit is near 4.1%.

CC(=NNc1nc2ccccc2s1)c1ccncn1	GDH-TPI counter 34 (no result: UGM FP inh, RecA intein inh, Rv3671c inh)
COc1ccc(-c2nnc(SCC(=O)Nc3ccccc3)n2C)cc1	BH1578 lux ind 36 (no result: RecA intein inh)
Cc1nc(NC(=O)c2ccccc2)sc1-c1csc(Nc2cccc(F)c2)n1	none (no result: FBA Mtb inh, GDH-TPI counter, BH1578 lux ind)
COC(=O)/C=C1/S/C(=N/N=C/c2ccco2)NC1=O	none (no result: RecA intein inh)
O=C(COc1cccc(C(F)(F)F)c1)Nc1nnc(C2CC2)s1	none (no result: RecA intein inh)
O=C(Nc1nnc(-c2cccnc2)s1)c1cccs1	GDH-TPI counter 42
CC1=CN2C(=N)/C(=C/c3ccc([N+](=O)[O-])o3)C(=O)N=C2S1	none
CCCN1C(=O)c2ccccc2NC1c1ccc(O)c(OCC)c1 (centres undefined)	FBA Mtb inh 45
CC(=O)Nc1cccc(C(=O)N2CCN(S(=O)(=O)Cc3ccccc3)CC2)c1	none (no result: RecA intein inh)
CC1(C(=O)NCc2ccc(F)c(F)c2)Cc2c(-c3ccccc3)ccnc2O1 (centres undefined)	none (no result: UGM FP inh, RecA intein inh, Rv3671c inh)
CC1CCCC(C)N1C(=O)COC(=O)CSc1ccc(C(N)=O)cc1[N+](=O)[O-] (centres undefined)	none
CC(NS(=O)(=O)c1ccc(Cl)cc1)C(=O)OCC(=O)Nc1ccc(N(C)C)cc1 (centres undefined)	none (no result: UGM FP inh, RecA intein inh, Rv3671c inh)
CCOc1ccc(/C=N/N(C)c2ccccc2)cc1OC	GDH-TPI counter 33
CSc1ccc(C2NN=C(c3ccccc3)S2)cc1 (centres undefined)	FBA Mtb inh 46
CC(=C\C(=O)O)/C(=C\c1cccc2ccccc12)C(=O)O	GDH-TPI counter 31.2
CCOC(=O)c1cnc(SCC(=O)OCC(=O)N(CC)C2CCS(=O)(=O)C2)nc1N (centres undefined)	none
N#C/C(=C/c1cn(-c2ccccc2)nc1-c1cccc(S(=O)(=O)N2CCCC2)c1)C(=O)NCc1ccco1	GDH-TPI counter 31
CCOC(=O)c1c(NC(=O)CSc2nc3ccccc3s2)sc(C(C)=O)c1C	GDH-TPI counter 33
O=C(CN1C(=O)S/C(=C\c2ccccc2F)C1=O)NC1C=CS(=O)(=O)C1 (centres undefined)	GDH-TPI counter 31
Cn1cnc([N+](=O)[O-])c1Oc1cccc2ccccc12	RecA intein inh 36
CCN(CC)CCCNc1ccc(-c2nnc(-c3ccc(OCC(C)C)cc3)o2)cn1	FBA Mtb inh active
COc1cccc(/C=C2\SC(=S)N(CCC(=O)N3CCCCC3CCO)C2=O)c1 (centres undefined)	none
CCc1cc(=O)oc2cc(C)cc(OCc3nn[nH]n3)c12	FBA Mtb inh 119.4
COC(=O)c1ccc(N=NN2CCCCCC2)cc1	GDH-TPI counter 32
Cc1cccn2c(=O)c3cc(S(=O)(=O)c4ccccc4)c(=N)n(Cc4ccco4)c3nc12	none
O=c1[nH]cccc1-c1nc2ccccc2[nH]1	FBA Mtb inh active, GDH-TPI counter 42.4
Clc1ccc(-c2cn3cccnc3n2)cc1	FBA Mtb inh active
O=[N+]([O-])c1ccc(O)c(/C=N/Nc2ccc(Cl)nn2)c1	GDH-TPI counter 33 (no result: RecA intein inh)
CC1=CN2C(=N)/C(=C/c3ccco3)C(=O)N=C2S1	GDH-TPI counter 33.2
NS(=O)(=O)c1ccc(CCNC(=O)c2cc3ccccc3oc2=O)cc1	none
CC(=O)c1ccc(OCc2cc(C(=O)NC(C)CCn3cccn3)no2)cc1 (centres undefined)	none
CC[n+]1c(/C=C2\C=C(C)CC(C)(C)C2)sc2ccccc21	RecA intein inh 47
CCCc1cc(=O)oc2c(CN3CCCC3)c(O)ccc12	none (no result: FBA Mtb inh)
COc1ccccc1-c1c(C)oc2c(CN3CCCCC3C)c(O)ccc2c1=O (centres undefined)	FBA Mtb inh 145.0
Cc1cn([C@H]2C[C@H](O)[C@@H](CNCc3cccn3-c3ccncc3)O2)c(=O)[nH]c1=O	none (no result: UGM FP inh, RecA intein inh, Rv3671c inh)
Cc1ccccc1CSCC(=O)NNC(=S)NCC1CCCO1 (centres undefined)	none (no result: Rv3671c inh)
CCCn1c(CN2CCN(C(=O)OCC)CC2)nc2cc([N+](=O)[O-])ccc21	none
Nc1nonc1-n1nnc(C(=O)N/N=C/c2cccc(O)c2)c1CN1CCCC1	BH1578 lux ind 31 (no result: Rv3671c inh)
C[C@@H]1CN([C@H](C)CO)C(=O)CCCn2nncc2CO[C@H]1CN(C)S(=O)(=O)c1cccc(F)c1	none (no result: UGM FP inh, RecA intein inh, Rv3671c inh)
CN(CC(=O)Nc1ccccc1Cl)C(=O)CSc1nnc(-c2ccco2)n1C	none (no result: RecA intein inh)
Cc1ccc(CN2CCN(c3cccc4[nH]ccc34)CC2)cc1	none
CCc1ccc(N=C2NC(=O)/C(=C/c3ccc(OCC(=O)O)cc3)S2)cc1	GDH-TPI counter 40
COc1cc(C(=O)OCC(=O)c2cc(C)n(C)c2C)cc(OC)c1OC	none
